The source made the active and inactive calls. The calls were made as follows: active = hit-call score of the fitted dose curve at least 0.9, where 1 is the maximum; inactive = score below 0.9.
assay: ATG_Ets_CIS: Attagene CIS-FACTORIAL HepG2 Assay for human Erythroblast Transformation Specific (ETS) (AID 2282941); details: HepG2 ETS cis-reporter transcription, actives raise or lower the signal
Protocol: ATG_CIS is a cell-based, multiplexed-readout assay that uses HepG2, a human liver cell line, with measurements taken at 24 hours after chemical dosing in a 24-well plate.ATG_Ets_CIS is one of 52 assay component(s) measured or calculated from the ATG_CIS assay. It is designed to make measurements of mRNA induction, a form of inducible reporter, as detected with fluorescence intensity signals by Reverse transcription polymerase chain reaction (RT-PCR) and Capillary electrophoresis technology.Data from the assay component ATG_Ets_CIS was analyzed into 1 assay endpoint. This assay endpoint, ATG_Ets_CIS, was analyzed with bidirectional fitting relative to DMSO as the negative control and baseline of activity. Using a type of inducible reporter, measures of mRNA for gain or loss-of-signal activity can be used to understand the reporter gene at the transcription factor-level as they relate to the gene ETS1. Furthermore, this assay endpoint can be referred to as a primary readout, because this assay has produced multiple assay endpoints where this one serves a reporter gene function. To generalize the intended target to other relatable targets, this assay endpoint is annotated to the dna binding intended target family, where the subfamily is winged helix-turn-helix.
Human liver HepG2 cells are transiently transfected with multiple reporter transcription units (MRTUs) in 6-well plates using FuGene 6 reagent (Roche; 3 ml FuGene/1 mg DNA). The MRTU constructs are regulated by a cis-regulating element (promoter). […] A major difference between the CIS and TRANS system is that in CIS activities of endogenous TFs are measured, whereas the TRANS assay evaluates changes in activities of exogenous, chimeric NR-Gal4 proteins. […] At the end of 24 hour incubation, total RNA was isolated using TriZol reagent (Invitrogen). The isolated RNA is then reverse-transcribed using oligo(dT) primer and Mo-MLV reverse transcriptase (Invitrogen) with DNAse I (Ambion) treatment for 30 min. The one-tenth of the produced cDNA was amplified by PCR using Taq DNA polymerase (Invitrogen) and two reporter sequence-specific primers. The PCR products were fluorescently labeled by primer extension with 6-arboxyfluorescein (6-FAM) 5'-labeled reporter sequence-specific primer (2 min at 95 C, 20 s at 68 C and 10 min at 72 C) and these products were digested with 5U of HpaI (New England Biolabs) for 2h at 37 C. The fragments were purified using Qiaquick PCR columns (Qiagen), analyzed on an ABI 3130xL genetic analyzer (Applied Biosystems) with peak positions identified by using a set of X-rhodamine (ROX)-labeled MapMarker1000 molecular weight standards (BioVentures). The raw capillary electrophoresis data was processed using Attagraph software (Attagene).

Compound | outcome
CC(C)(C)c1ccccc1O | inactive
N#CCC#N | inactive
CC(=Cc1ccccc1)[N+](=O)[O-] | inactive
CCOC(=O)Cc1ccccc1 | inactive
CN(C)[C@@H]1C(=O)C(C(N)=O)=C(O)[C@@]2(O)C(=O)C3=C(O)c4c(O)ccc(Cl)c4[C@@](C)(O)[C@H]3C[C@@H]12 | inactive
COc1nn(C(=O)NS(=O)(=O)c2ccccc2OC(F)(F)F)c(=O)n1C | inactive
O=S(=O)(F)C(F)(F)C(F)(F)C(F)(F)C(F)(F)F | inactive
O=S(=O)(C(Cl)(Cl)Cl)C(Cl)(Cl)Cl | inactive
O=C(Cl)OCCOCCOC(=O)Cl | inactive
Fc1cccc(Cl)c1CCl | inactive
CCOC(=O)CCN(SN(C)C(=O)Oc1cccc2c1OC(C)(C)C2)C(C)C | inactive
OCC(c1ccc(Cl)cc1)c1ccc(Cl)cc1 | inactive
Oc1cccc(-c2ccccc2)c1 | inactive
Brc1c(Br)c(Br)c(Oc2c(Br)c(Br)c(Br)c(Br)c2Br)c(Br)c1Br | inactive
FC(F)OCC(F)(F)C(F)(F)F | inactive
C#CCO | inactive
OC(Cc1ccccc1Cl)(Cn1cncn1)C1(Cl)CC1 (stereo not given) | inactive
O=c1[nH]c2ccccc2n1C1CCN(CCCC(c2ccc(F)cc2)c2ccc(F)cc2)CC1 | inactive
CNC(=O)O/N=C/C(C)(C)S(C)(=O)=O | inactive
O=[N+]([O-])c1ccc(Cl)c([N+](=O)[O-])c1 | inactive

Compound | outcome
CCOP(=S)(OCC)O/N=C(\C#N)c1ccccc1 | inactive
OCCCCO | inactive
CCOP(=S)(OCC)SCSc1cc(Cl)ccc1Cl | inactive
CCCCCCCCCCCCBr | inactive
C#CCOC(=O)/C=C(C)/C=C/CC(C)CCCC(C)C (stereo not given) | inactive
O=S(=O)(c1ccc(Cl)cc1)c1cc(Cl)c(Cl)cc1Cl | inactive
Cc1ccc(OP(=O)(Oc2ccc(C)cc2C)Oc2ccc(C)cc2C)c(C)c1 | inactive
CC(C)(C1CCC(O)CC1)C1CCC(O)CC1 (stereo not given) | inactive
Nc1ccc(N)cc1 | inactive
CCCCS(=O)(=O)Cl | inactive
Cc1cc(Cl)ccc1OCCCC(=O)O | inactive
Cc1cc(Cl)ccc1OC(C)C(=O)O (stereo not given) | inactive
O=C(Cc1ccccc1)OCCc1ccccc1 | inactive
C=CCN=C=S | inactive
O=[N+]([O-])c1ccc(Nc2ccccc2)cc1 | inactive
Cc1ccccc1OP(=O)(Oc1ccccc1)Oc1ccccc1 | inactive
c1cc[c]([Sb]([c]2ccccc2)[c]2ccccc2)cc1 | inactive
O=C(O)COc1cc(Cl)c(Cl)cc1Cl | inactive
BrCC(Br)c1ccccc1 (stereo not given) | inactive
CCCCOP(=O)(CCCC)OCCCC | inactive

Reference: PubChem BioAssay (EPA / NIEHS)
